Measurements as given in PubChem BioAssay (Tox21).
Values joined by “and” are separate entries in the source; they are usually repeats but may differ in a detail not shown here. Identical values can stand only once. Inconclusive results are not listed. A call without a number means that no potency is given here. More than one record can exist for a structure, and the calls need not agree. Active and inactive are the calls of the source. Calls follow the shape of the dose curve; as a rule, active = well fitted curve in the direction sought with a large enough effect in the repeat runs; inconclusive = weak or mixed curves; inactive = no such curve, though single readings can be large; an effect the other way counts as inactive or inconclusive.

Experiments:
[1] = qHTS RealTime-Glo MT Cell Viability Assay in HepG2 cells - 40 hour (AID 1224870); also: nearly all actives have a fitted effect of over 50% in size
In short: (§1)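 Real-time viability: cells seeded at 600 per well together with NanoLuc and cell-permeant prosubstrate, compounds added after 5 h incubation. Luminescence tracked at 0, 8, 16, 24, 32 and 40 h of exposure.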

[2] = A CellTox Green Cytotoxicity Assay to monitor cytotoxicity in HEK293 cells - 40 hour (AID 1224871); also: nearly all actives have a fitted effect of over 45% in size; also: potency is read from the fitted curve at half-maximal effect
In short: (§2)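 Real-time, in one plate: 600 HEK293 cells/well with dead-cell DNA dye, pinned compound after 5 h, 37 C incubation over 40 h; viable cells give no appreciable fluorescence.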

[3] = qHTS RealTime-Glo MT Cell Viability Assay in HEK293 cells - 16 hour (AID 1224872); also: nearly all actives have a fitted effect of over 50% in size; also: potency is read from the fitted curve at half-maximal effect
In short: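 Viability tracked continuously by luminescence as live cells reduce a prosubstrate for NanoLuc; HEK293 cells preincubated 5 h, compound-treated at 37 C, and read at 0, 8, 16, 24, 32 and 40 h.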

[4] = qHTS RealTime-Glo MT Cell Viability Assay in HepG2 cells - 8 hour (AID 1224873); also: nearly all actives have a fitted effect of over 55% in size
In short: as §1

[5] = A CellTox Green Cytotoxicity Assay to monitor cytotoxicity in HEK293 cells - 24 hour (AID 1224875); also: nearly all actives have a fitted effect of over 45% in size; also: potency is read from the fitted curve at half-maximal effect
In short: as §2

[6] = A CellTox Green Cytotoxicity Assay to monitor cytotoxicity in HepG2 cells - 16 hour (AID 1224876); also: nearly all actives have a fitted effect of over 45% in size; also: potency is read from the fitted curve at half-maximal effect
In short: (§3)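 Cytotoxicity was tracked as dead-cell DNA fluorescence in HepG2 cells treated with test compounds at 37 C; each time-point value comes from one kinetic series spanning 0, 8, 16, 24, 32 and 40 h.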

[7] = qHTS RealTime-Glo MT Cell Viability Assay in HepG2 cells - 32 hour (AID 1224877); also: nearly all actives have a fitted effect of over 55% in size
In short: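 Viability was tracked continuously by NanoLuc luminescence from prosubstrate reduced by living HepG2 cells, at successive time points over 40 h of compound exposure. Cells with reagent were preincubated 5 h at 37 °C before compound addition.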

[8] = A CellTox Green Cytotoxicity Assay to monitor cytotoxicity in HepG2 cells - 24 hour (AID 1224878); also: nearly all actives have a fitted effect of over 45% in size; also: potency is read from the fitted curve at half-maximal effect
In short: as §3

[9] = qHTS RealTime-Glo MT Cell Viability Assay in HEK293 cells - 40 hour (AID 1224874); settings: RealTime-Glo luminescence; max response: stronger effect = lower value; also: nearly all actives have a fitted effect of over 50% in size; also: potency is read from the fitted curve at half-maximal effect
In short: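 Kinetic, non-lysing viability readout. Seed HEK293 (600/well) with reagent, incubate 5 h at 37 C/5% CO2, pin 23 nL compound in DMSO, incubate at 37 C, read luminescence at 0, 8, 16, 24, 32, 40 h.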

[10] = A CellTox Green Cytotoxicity Assay to monitor cytotoxicity in HepG2 cells - 40 hour (AID 1224879); also: nearly all actives have a fitted effect of over 40% in size; also: potency is read from the fitted curve at half-maximal effect
In short: as §3

Row | SMILES | Potency [1] | Potency [2] | Potency [3] | Potency [4] | Potency [5] | Potency [6] | Potency [7] | Potency [8] | max response [9] | Potency [10] | Potency [9]
1 | CC(C)NCC(O)COc1cccc2ccccc12 (stereo not given) | inactive | inactive | inactive | inactive | inactive | inactive | inactive | inactive | – | – | –
2 | Cn1c([N+](=O)[O-])cnc1COC(N)=O | inactive | inactive | – | inactive | inactive | inactive | inactive | inactive | 0.779% (inactive) and 12.4% (inactive) | inactive | –
3 | Nc1c(S(=O)(=O)O)cc(Br)c2c1C(=O)c1ccccc1C2=O | inactive | inactive | – | inactive | inactive | inactive | inactive | inactive | 0.275% (inactive) and -15.6% (inactive) | inactive | –
4 | O=C(O)c1cc(-c2ccccc2)nc2ccccc12 | inactive | inactive | – | inactive | inactive | inactive | inactive | inactive | -1.75% (inactive) and 4.47% (inactive) | inactive | –
5 | C=C(C)C(=O)OCCCCCCCCCCCC | inactive | inactive | – | inactive | inactive | inactive | inactive | inactive | 0.0102% (inactive) and 4.38% (inactive) | inactive | –
6 | Oc1c(Cl)cc(Cl)c(Cl)c1Cl | inactive | inactive | – | inactive | inactive | inactive | inactive | inactive | – | inactive | –
7 | CC1(C)CC(N=C=O)CC(C)(CN=C=O)C1 (stereo not given) | inactive | inactive | – | inactive | inactive | inactive | inactive | inactive | 8.76% (inactive) and 2.25% (inactive) | inactive | –
8 | O=C(c1ccc(O)cc1)c1ccc(O)cc1O | inactive | inactive | – | inactive | inactive | inactive | inactive | inactive | -21.4% (inactive) | inactive | –
9 | O=C(O)c1ccc([N+](=O)[O-])cc1 | inactive | inactive | – | inactive | inactive | inactive | inactive | inactive | 2.62% (inactive) and 0.789% (inactive) | inactive | –
10 | C=C1CC[C@H](O)CC1=C/C=C1\CCC[C@]2(C)[C@@H]([C@H](C)/C=C/[C@H](C)C(C)C)CC[C@@H]12 | inactive | inactive | – | inactive | inactive | inactive | inactive | inactive | – | inactive | 48.5 µM (active) and 49 µM (active)
11 | O=C1CCCCC1 | inactive | inactive | – | inactive | inactive | inactive | inactive | inactive | 4.63% (inactive) and 22.1% (inactive) | inactive | –
12 | NS(=O)(=O)c1cc2c(cc1Cl)NC=NS2(=O)=O | inactive | inactive | – | inactive | inactive | inactive | inactive | inactive | 7.37% (inactive) and 0.52% (inactive) | inactive | –
13 | CN(C)c1ccc(C(=N)c2ccc(N(C)C)cc2)cc1 | – | – | 5.43 µM (active) | – | inactive | inactive | – | inactive | – | 4.31 µM (active) and 18.8 µM (active) | 2.42 µM (active) and 2.97 µM (active)
14 | NCc1cccc(CN)c1 | inactive | – | – | inactive | – | inactive | inactive | inactive | -20.2% (inactive) and 8.99% (inactive) | inactive | –
15 | Oc1ccc2ccccc2c1 | inactive | inactive | – | inactive | inactive | inactive | inactive | inactive | 17.4% (inactive) and 0.276% (inactive) | inactive | –
16 | CCOC(=O)C1OC1c1ccccc1 (stereo not given) | inactive | inactive | – | inactive | inactive | inactive | inactive | inactive | – | – | –
17 | OC1CCCC1 | inactive | inactive | – | inactive | inactive | inactive | inactive | inactive | 8.58% (inactive) and -2.67% (inactive) | inactive | –
18 | CC1=C(CC(=O)O)c2cc(F)ccc2/C1=C\c1ccc(S(C)=O)cc1 (stereo not given) | inactive | inactive | – | inactive | inactive | inactive | inactive | inactive | 14% (inactive) and 12.3% (inactive) | inactive | –
19 | ClC1=C(Cl)C(Cl)(Cl)C(Cl)=C1Cl | inactive | 12.4 µM (active) and 34.7 µM (active) | – | inactive | 38.9 µM (active) | inactive | inactive | inactive | – | 22 µM (active) | 34.9 µM (active)
20 | CCOC(=O)/C=C\C(=O)OCC | inactive | inactive | – | inactive | inactive | inactive | inactive | inactive | 0.421% (inactive) and 21.2% (inactive) | inactive | –

Row | SMILES | Potency [1] | Potency [2] | Potency [3] | Potency [4] | Potency [5] | Potency [6] | Potency [7] | Potency [8] | max response [9] | Potency [10] | Potency [9]
21 | CC(C)(N=C=O)c1cccc(C(C)(C)N=C=O)c1 | inactive | inactive | – | inactive | inactive | inactive | inactive | inactive | 0.966% (inactive) | inactive | –
22 | COCC(=O)O | inactive | inactive | – | inactive | inactive | inactive | inactive | inactive | 0.194% (inactive) and 4.44% (inactive) | inactive | –
23 | CC(C)(C)C1CCC(O)CC1 (stereo not given) | inactive | inactive | – | inactive | inactive | inactive | inactive | inactive | -21.7% (inactive) and -6.15% (inactive) | inactive | –
24 | CCCCC(CC)C(=O)OCCOCCOCCOC(=O)C(CC)CCCC (stereo not given) | inactive | inactive | – | inactive | inactive | inactive | inactive | inactive | -28.2% (inactive) | inactive | –
25 | O=C1O[C@H](CO)[C@@H](O)[C@H](O)[C@H]1O | inactive | inactive | – | inactive | inactive | inactive | inactive | inactive | 1.84% (inactive) and 0.71% (inactive) | inactive | –
26 | O=[N+]([O-])c1cc(N(CCO)CCO)ccc1NCCO | inactive | inactive | – | inactive | inactive | inactive | inactive | inactive | 0.623% (inactive) and 8.81% (inactive) | inactive | –
27 | COC(=O)c1ccccc1O | inactive | inactive | – | inactive | inactive | inactive | inactive | inactive | -1.26% (inactive) and 16.9% (inactive) | inactive | –
28 | CCCCCCCCC | inactive | inactive | – | inactive | inactive | inactive | inactive | inactive | 9.17% (inactive) and -1.35% (inactive) | inactive | –
29 | CCCCOCCOCCOC(=O)CCCCC(=O)OCCOCCOCCCC | inactive | inactive | – | inactive | inactive | inactive | inactive | inactive | 3.67% (inactive) and 5.42% (inactive) | inactive | –
30 | CC1(C)O[C@@H]2C[C@H]3[C@@H]4C[C@H](F)C5=CC(=O)CC[C@]5(C)[C@H]4[C@@H](O)C[C@]3(C)[C@]2(C(=O)CO)O1 | inactive | inactive | – | inactive | inactive | 49 µM (active) and inactive | inactive | 49 µM (active) and inactive | -22.4% (inactive) and 2.26% (inactive) | 43.6 µM (active) and inactive | –
31 | CC(C)(CO)COC(=O)C(C)(C)CO | inactive | inactive | – | inactive | inactive | inactive | inactive | inactive | 0.943% (inactive) and 3.19% (inactive) | inactive | –
32 | CCOC(=O)[C@H](CCc1ccccc1)N[C@@H](C)C(=O)N1Cc2ccccc2C[C@H]1C(=O)O | inactive | inactive | – | inactive | inactive | inactive | inactive | inactive | -0.607% (inactive) and -1.19% (inactive) | inactive | –
33 | Cc1ccc(C(=O)O)o1 | inactive | inactive | – | inactive | inactive | inactive | inactive | inactive | 2.67% (inactive) and -10.1% (inactive) | inactive | –
34 | CCCCC(CC)COC(=O)/C=C\C(=O)OCC(CC)CCCC (stereo not given) | inactive | inactive | – | – | inactive | inactive | inactive | inactive | 1.02% (inactive) and -3.16% (inactive) | inactive | –
35 | Cc1cc(NS(=O)(=O)c2ccc(N)cc2)no1 | inactive | inactive | – | inactive | inactive | inactive | inactive | inactive | 3.11% (inactive) and 0.646% (inactive) | inactive | –
36 | C=CC(=O)OCCCCCCCC(C)C | inactive | inactive | – | inactive | inactive | inactive | inactive | inactive | 4.58% (inactive) and 25.2% (inactive) | inactive | –
37 | CCCCCCCCCCCCOCC1CO1 (stereo not given) | inactive | inactive | – | inactive | inactive | inactive | inactive | inactive | -10.9% (inactive) and -25.4% (inactive) | inactive | –
38 | Clc1cc(Cl)c(Cl)cc1Cl | inactive | inactive | – | inactive | inactive | inactive | inactive | inactive | 4.68% (inactive) and 15.5% (inactive) | inactive | –
39 | CC1=C(/C=C/C(C)=C/C=C/C(C)=C/CO)C(C)(C)CCC1 | inactive | – | inactive | inactive | inactive | inactive | inactive | inactive | -27.5% (inactive) and -20.7% (inactive) | inactive | –
40 | CCCCCCOC(C)=O | inactive | inactive | – | inactive | inactive | inactive | inactive | inactive | 0.539% (inactive) and -29.1% (inactive) | inactive | –
